PubChem BioAssay (NCATS)
Where “and” joins values, the source holds several entries; their conditions need not be identical. Equal values may be shown once. Results filed as inconclusive are left out. Calls of active or inactive are those of the source. Calls follow the shape of the dose curve; as a rule, active = well fitted curve in the direction sought with a large enough effect; inconclusive = small, poorly fitted or top-dose-only effect, or another doubt; inactive = no such curve, though single readings can be large; an effect the other way counts as inactive or inconclusive.

Experiments:
[1] = Viability qHTS for spleen associated tyrosine kinase inhibitor (SYKi) naive MV4-11 cells (AID 1963823); also: nearly all actives have a fitted effect of over 40% in size; also: potency is read from the fitted curve at half-maximal effect
In short: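 SYKi-naive MV4-11 AML cells, 500 per well, were exposed to library compounds for 72 hr at 37 C, 5% CO2. Viability was then read by CellTiter-Glo luminescence after 10 min at room temperature.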

[2] = Viability qHTS for spleen associated tyrosine kinase inhibitor (SYKi) drug resistant MV4-11 cells (AID 1963824); also: nearly all actives have a fitted effect of over 35% in size; also: potency is read from the fitted curve at half-maximal effect
In short: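 SYK-inhibitor-resistant MV4-11 AML cells were seeded at 500 per well onto compound and cultured 72 hours (37 °C, 5% CO2). CellTiter-Glo was then added, and after 10 min at room temperature, luminescence gave viability.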

[3] = Quantitative highthroughput screen to assess conditional lethalithy of NOMO1 cells grown in RPMI1640 with untreated serum (RPMI+s) (AID 1963876);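 also: 100% = DMSO wells and 0% = empty wells without cells; nearly all actives have a fitted effect of over 35% in size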
In short: (§1)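 Each medium arm—HPLM with 10% dialyzed FBS, or RPMI1640 with 5 mM glucose and 10% untreated or dialyzed FBS—was screened against an 11-point, 3-fold compound titration for 48 h at 37 °C, with CellTiter-Glo luminescence as endpoint.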

[4] = Quantitative highthroughput screen to assess conditional lethalithy of P12 Ichikawa cells grown in Human Plasma-Like Medium with dialyzed fetal bovine serum (HPLM+ds) (AID 1963879); details: Potency: viability; also: series mostly up to about 46 µM; nearly all actives have a fitted effect of over 35% in size
In short: as §1

[5] = Quantitative highthroughput screen to assess conditional lethalithy of SEM cells grown in RPMI1640 with unreated serum (RPMI+s) (AID 1963883); also: nearly all actives have a fitted effect of over 35% in size; also: potency is read from the fitted curve at half-maximal effect;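 as to Viability: 100% = DMSO wells and 0% = empty wells without cells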
In short: as §1

[6] = Quantitative highthroughput screen to assess conditional lethalithy of SEM cells grown in RPMI1640 with dialyzed fetal bovine serum (RPMI+ds) (AID 1963884); also: nearly all actives have a fitted effect of over 35% in size; also: potency is read from the fitted curve at half-maximal effect;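 as to Viability: series mostly up to about 46 µM; 100% = DMSO control wells and 0% = empty wells without cells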
In short: as §1

[7] = Cellular viability qHTS for adrenocortical cancer (ACC) cell line SW-13 (AID 1963989); details: SW-13 ACC cells viability, CellTiter-Glo, 48 h; activity (max response): stronger effect = lower value; also: nearly all actives have a fitted effect of over 65% in size; also: potency is read from the fitted curve at half-maximal effect;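 as to activity (max response): cells grown in serum-free medium with ITS supplement; % is scaled to controls: 0 for no effect and ±100 for the full control effect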
In short: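 Viability was read as CellTiter-Glo luminescence after 48 h compound treatment (up to 46 uM final) of SW-13 cells grown serum-free; titration curves were fit with a four-parameter logistic model to give IC50 and efficacy.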

[8] = Cellular viability qHTS for adrenocortical cancer (ACC) cell line NCI-H295R (AID 1963990); also: nearly all actives have a fitted effect of over 60% in size; also: potency is read from the fitted curve at half-maximal effect
In short: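 CellTiter-Glo ATP luminescence, read 48 h after compound addition, measured viability of NCI-H295R adrenocortical cells grown serum-free with ITS. Final concentrations spanned up to 46 uM. Data normalized to DMSO and doxorubicin, fitted for IC50 and maximal response.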

[9] = Quantitative highthroughput screen to assess conditional lethalithy of P12 Ichikawa cells grown in RPMI1640 with dialyzed fetal bovine serum (RPMI+ds) (AID 1963880); details: Potency: P12-Ichikawa viability
In short: as §1

[10] = Quantitative highthroughput screen to assess conditional lethalithy of NOMO1 cells grown in RPMI1640 with dialyzed fetal bovine serum (RPMI+ds) (AID 1963877);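 also: series mostly up to about 46 µM; 100% = DMSO control wells and 0% = empty wells; nearly all actives have a fitted effect of over 30% in size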
In short: as §1

[11] = Quantitative highthroughput screen to assess conditional lethalithy of SEM cells grown in Human Plasma-Like Medium with dialyzed fetal bovine serum (HPLM+ds) (AID 1963882)
In short: as §1

[12] = Quantitative highthroughput screen to assess conditional lethalithy of P12 Ichikawa cells grown in RPMI1640 with untreated serum (RPMI+s) (AID 1963881); details: Potency: viability
In short: as §1

[13] = Quantitative highthroughput screen to assess conditional lethalithy of NOMO1 cells grown in Human Plasma-Like Medium with dialyzed fetal bovine serum (HPLM+ds) (AID 1963878)
In short: as §1

C1=C2CCCN[C@H]2[C@@H]2C[C@H]1[C@H]1CCCCN1C2
inactive: Potency [1] | Potency [2]

COC1CC(OC2CCC3(C)C(CCC4C3CCC3(C)C(C5=CC(=O)OC5)C(OC(C)=O)CC43O)C2)OC(C)C1OC1OC(CO)C(O)C(O)C1O (stereo unspecified)
active: Potency [1] 769 nM | Potency [2] 485 nM

CCc1c(C(=O)C(N)=O)c2c(OCC(=O)O)cccc2n1Cc1ccccc1
inactive: Potency [1] | Potency [2] | Potency [3] | Potency [4] | Potency [5] | Potency [6] | activity (max response) [7] -1.25% | Potency [8]

CCC(C)(C#N)O[C@@H]1O[C@H](CO)[C@@H](O)[C@H](O)[C@H]1O (stereo partly specified)
inactive: Potency [1] | Potency [2]

CO[C@H]1C[C@H](O[C@H]2CC[C@]3(CO)[C@H]4CC[C@]5(C)[C@@H](C6=CC(=O)OC6)CC[C@]5(O)[C@@H]4CC[C@]3(O)C2)O[C@H](C)[C@H]1O
active: Potency [1] 100 nM | Potency [2] 63.2 nM

COC1=C[C@@H]2[C@@H]3Cc4ccc(OC)c(O)c4[C@]2(CCN3C)CC1=O
active: Potency [2] 18600 nM
inactive: Potency [1] | Potency [4] | Potency [9] | Potency [5] | activity (max response) [7] -18.4% | Potency [8]

COC1C=CC23c4cc5c(cc4COC2(O)CN(C)C3C1)OCO5 (stereo unspecified)
inactive: Potency [1] | Potency [2]

CNCC(O)c1ccc(O)cc1 (stereo unspecified)
inactive: Potency [1] | Potency [2] | Potency [10] | Potency [4] | Potency [9] | Potency [11] | Potency [5] | Potency [6] | activity (max response) [7] -3.15% and -7.74% | Potency [8]

CC[C@@H](C(N)=O)N1CCCC1=O
inactive: Potency [1] | Potency [2] | Potency [3] | Potency [10] | Potency [9] | activity (max response) [7] -2.57% | Potency [8]

O=C1C[C@@H]2OCC=C3CN4CC[C@]56c7ccccc7N1[C@H]5[C@H]2[C@H]3C[C@H]46
inactive: Potency [1] | Potency [2]

Cc1cccc(NC(=O)c2ccc(C(F)(F)F)cc2C(=O)O)n1
inactive: Potency [1] | Potency [2]

O=C(N[C@H]1CN2CCC1CC2)c1ccc(Cl)cc1
inactive: Potency [1] | Potency [2] | Potency [4] | Potency [9] | Potency [12] | activity (max response) [7] 3.8% | Potency [8]

CN1C[C@@H]2CN(c3ccc(-c4ccccc4)nn3)C[C@@H]2C1
active: Potency [2] 580 nM
inactive: Potency [1]

C[C@@H]1O[C@@H](O[C@H]2CC[C@@]3(C)C(CC[C@@H]4C3CC[C@]3(C)[C@@H](C5=CC(=O)OC5)CC[C@]43O)C2)[C@H](O[C@@H]2O[C@H](CO)[C@@H](O)[C@H](O)[C@H]2O)[C@H](O)[C@H]1O (stereo partly specified)
active: Potency [1] 343 nM | Potency [2] 172 nM

Fc1ccc(C(OCCN2CCN(CCCc3ccccc3)CC2)c2ccc(F)cc2)cc1
active: Potency [1] 5.96 µM and 6.61 µM | Potency [2] 6.68 µM and 6.61 µM | Potency [13] 20900 nM | Potency [8] 4.61 µM and 11.2 µM

CC/C=C/C=C/C1(C)OC(OC)=C(C(=O)C2C(C)C(=O)c3cc(OC)c(O)c(O)c3C2(C)O)C1=O (stereo unspecified)
active: Potency [1] 10000 nM | Potency [2] 10000 nM

O=c1[nH]c2ccccc2n1C1CCN(Cc2ccc(-c3[nH]c4cc5ncnc5cc4nc3-c3ccccc3)cc2)CC1
inactive: Potency [3] | Potency [4] | Potency [9] | Potency [12]
active: Potency [1] 14800 nM | Potency [2] 1840 nM | Potency [8] 22.4 µM

Clc1ccc([C@]23CNC[C@H]2C3)cc1Cl
inactive: Potency [1] | Potency [2]

O=C(Nc1ccncc1)C(=O)c1cn(Cc2ccc(Cl)cc2)c2ccccc12
active: Potency [1] 132 nM | Potency [2] 166 nM | Potency [7] 126 nM

Oc1ccc(Cl)cc1
inactive: Potency [1] | Potency [2] | activity (max response) [7] 10.2% | Potency [8]

COc1ccc2c(c1OC)C(=O)O[C@H]2[C@@H]1c2cc3c(cc2CCN1C)OCO3
inactive: Potency [1] | Potency [2] | activity (max response) [7] 8.92% | Potency [8]

CC(C(=O)c1ccccc1)N(C)C (stereo unspecified)
inactive: Potency [1] | Potency [2] | activity (max response) [7] 8.81% | Potency [8]

CNC(=O)N1N=C(c2ccc(N)cc2)c2cc3c(cc2CC1C)OCO3 (stereo unspecified)
active: Potency [1] 1840 nM | Potency [2] 2310 nM | Potency [5] 8330 nM | Potency [6] 5900 nM
